# Assay results published in PubChem BioAssay.
# Several values for one entry are separate records, joined by “and”; a condition that tells them apart may be missing. Equal values may be shown once. Activity calls are given as the source filed them.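 Rule for the calls, unless noted: active = compounds that lower viability of the colon cancer cells in the luminescence readout, with no numeric limit stated; inactive = the rest.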
# Assays:
# [1] = P. berghei load reduction in hepatocytes – cell-based, HepG2, luciferase luminescence, HepG2 viability, primary screen (AID 624349; in the data active = parasite load remaining mostly below about 12%, no sharp cut-off; inactive = mostly above about 10%;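 note: 100% = mean of DMSO negative control wells on the same plate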); details: P. berghei liver stage in HepG2, luciferase luminescence, concentration not given here; parasite load remaining: stronger effect = lower value; viability: measured here: HepG2 viability without parasites
# [2] = Wnt pathway potentiators raising nuclear beta-catenin – imaging, WNT3A-conditioned medium, mouse C2C12, NPC library, primary screen (AID 1117326; in the data active = nuclear beta-catenin stimulation mostly above about 4.2%, no sharp cut-off; inactive = mostly below about 10%); details: stronger effect = higher value
# [3] = stimulators of insulin release from INS-1E, primary screen, cell-based, 5 mM glucose, NPC library (AID 1117329;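 active = compound raises insulin release from rat beta cells at 5 mM glucose, no numeric limit stated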); details: rat INS-1E insulin secretion, at 10 µM, stronger effect = higher value
# [4] = growth inhibition of GSK3B-pretreated HCT116 cells – cell-based, CellTiter-Glo, 0.2 to 20 µM (AID 1117336;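 active = compounds lowering colon cancer cell viability after pretreatment blocking the GSK3B kinase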); details: HCT116 viability after GSK3B inhibitor, at 20 µM, stronger effect = higher value
# [5] = inhibition of endothelial tube formation, primary screen, imaging, VEGF stimulated, CD31 staining, tube area, NPC library (AID 1117340;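 active = compound that reduces growth-factor-driven endothelial tube area in a mixed cell culture, no cutoff stated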); details: VEGF-stimulated ADSC/ECFC co-culture, at 10 µM, stronger effect = higher value
# [6] = GLP1 release stimulators, primary, NCI-H716, NPC library (AID 1117341;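 active = compound raises GLP1 secretion from the human gut endocrine cells, with no numeric limit stated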); details: NCI-H716 cells, at 10 µM, stronger effect = higher value
# [7] = HCT116 colon cancer cell growth inhibition, primary screen, CellTiter-Glo luminescence, NPC library (AID 1117342;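 active = compounds that lower survival of HCT116 colon cancer cells in the luminescence readout, no numeric limit stated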); details: at 20 µM (top of the series)
# [8] = reduced SW480 viability measured with CellTiter-Glo, NPC library, primary (AID 1117343); details: CellTiter-Glo luminescence; at 20 µM (top of the series)
# [9] = NPC library primary testing for decreased DLD-1 cell viability via CellTiter-Glo (AID 1117346;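 active = compounds that lower survival of DLD-1 colon cancer cells in the luminescence readout, no cutoff given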); details: DLD-1 viability, CellTiter-Glo luminescence; at 20 µM (top of the series)
# [10] = EMT-state selective cytotoxicity in co-culture – imaging, PC-3E GFP, TEM4-18 mCherry, primary screen (AID 1345086;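 active = compounds killing one labelled cell type while sparing the other, by normalised counts and ratio limits, not self-fluorescent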;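 for all read-outs here: cells exposed to compound for 72 h before imaging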;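 for red/green cell ratio (normalised): normalised mesenchymal count divided by normalised epithelial count so high means epithelial killing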); details: PC-3E GFP / TEM4-18 mCherry co-culture, imaging cell counts, at 1 µM; for red/green cell ratio (normalised): actives lie on both sides
# [11] = viability loss with induced miR-34 in A549 – imaging, A549 dox-inducible miR-34, nuclei and caspase counts, primary screen (AID 1347080;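 active = compounds whose cell count with miR-34 switched on is under 0.7 times the count with it off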); details: A549 miR-34 inducible, Hoechst nuclei count, 48 h
# [12] = MELAS cybrid and Rieske KO viability enhancers – cell-based, MELAS cybrids, Rieske KO mouse fibroblasts, CellTiter-Glo, primary screen (AID 1508586;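 active = mean z-score across replicates of 1.96 or higher in either the MELAS or the Rieske mutant cell line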;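 note: z relative to plate mean and SD of compound and empty wells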); details: low glucose
# [13] = target: NAD(+) hydrolase SARM1 (Homo sapiens) (UniProt Q6SZW1); test: blocking NAD cleavage by SARM1 SAM-TIR – cell lysate, NAD-Glo luminescence (AID 1508614;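 active = compound whose remaining NAD level is above about 45 nM, limit read from the data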;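 note: higher remaining NAD means stronger inhibition of SARM1 NADase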); details: SAM-TIR HEK293T lysate NADase, at 1 µM, stronger effect = higher value
# [14] = galactose survival enhancers in mitochondrial complex I cybrids – cell-based, galactose medium, ATP luminescence, primary screen (AID 1645843;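 active = z-score of at least 1.8 in each of two replicates, scored against plate mean and spread of sample wells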;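 note: positive z means more ATP and so rescue of galactose-driven cybrid death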); details: complex I mutant cybrid cells, 72 h, stronger effect = higher value
# [15] = tested on: Aerobactin synthetase IucA (Klebsiella pneumoniae, hypervirulent); test: biochemical IucA inhibition screen of LOPAC library by absorbance (AID 1346212; call rule not given here;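 note: 100% = no compound wells and 0% = no enzyme wells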); details: IucA enzyme assay, absorbance (OD) readout; stronger effect = lower value;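 tested at 8 µM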
# [16] = compounds altering circadian rhythm period length – cell-based, LOPAC library, luminescence reporter (AID 2774; call rule not given here;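 note: values are relative to mean of DMSO wells on each plate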); details: circadian reporter cells, at 7 µM, actives lie on both sides
# [17] = compounds altering viability of human ES cells (AID 493140; call rule not given here;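 note: cells exposed to compounds for four days before counting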); details: human embryonic stem cell survival screen; stronger effect = higher value
# [18] = tested on: Hepatitis C virus NS3 helicase; test: blockers of NS3h binding to ssDNA – biochemical, fluorescence polarization, LOPAC1280 library, primary screen (AID 687035; in the data active = inhibition above about 37%); details: Purified HCV NS3 helicase, Cy5-dT15 ssDNA binding fluorescence polarization; stronger effect = higher value; concentration not given here
# [19] = measured here: epithelial PC-3E GFP cell survival
# [20] = measured here: mesenchymal TEM4-18 mCherry cell survival
# [21] = measured here: relative caspase fold change +Dox/-Dox
# [22] = measured here: total cells with miR-34 induction, stronger effect = lower value
# [23] = measured here: total cells without miR-34 induction
# [24] = MELAS cybrid survival, CellTiter-Glo 48 h, stronger effect = higher value
# [25] = Rieske KO mouse fibroblast survival, CellTiter-Glo 72 h
# [26] = stronger effect = lower value, cell number ratio, induced over uninduced
# Sequence of NAD(+) hydrolase SARM1 (Homo sapiens) (Q6SZW1 whole entry, looked up): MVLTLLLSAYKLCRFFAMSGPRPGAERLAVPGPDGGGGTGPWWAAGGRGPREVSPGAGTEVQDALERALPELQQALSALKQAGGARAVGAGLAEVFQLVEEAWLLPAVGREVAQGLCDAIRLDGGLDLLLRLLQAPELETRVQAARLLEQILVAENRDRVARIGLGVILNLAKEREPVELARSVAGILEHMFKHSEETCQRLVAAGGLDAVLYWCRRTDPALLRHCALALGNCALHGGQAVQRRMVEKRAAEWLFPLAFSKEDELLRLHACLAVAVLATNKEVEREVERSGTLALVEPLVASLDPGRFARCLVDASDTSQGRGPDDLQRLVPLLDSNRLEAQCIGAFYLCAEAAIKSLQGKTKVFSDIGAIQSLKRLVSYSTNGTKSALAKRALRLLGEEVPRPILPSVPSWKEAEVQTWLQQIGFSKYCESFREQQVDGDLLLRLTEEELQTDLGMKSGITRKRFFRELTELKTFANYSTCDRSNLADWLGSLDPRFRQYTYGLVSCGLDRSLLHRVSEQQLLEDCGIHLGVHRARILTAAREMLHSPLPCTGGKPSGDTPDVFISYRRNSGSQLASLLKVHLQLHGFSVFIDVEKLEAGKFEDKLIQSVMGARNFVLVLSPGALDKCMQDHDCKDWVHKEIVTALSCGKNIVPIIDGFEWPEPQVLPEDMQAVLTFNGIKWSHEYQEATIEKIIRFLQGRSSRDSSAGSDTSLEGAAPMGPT
structure (smiles),measurement,setting,value
O=C(O)Cc1ccccc1,parasite load remaining,[1],25.8% (inactive) and 52.8% (inactive)
same,viability,[1],91.1% and 112%
same,nuclear beta-catenin stimulation,[2]; at 10 µM,0.2% (inactive)
same,nuclear beta-catenin stimulation,"[2]; stimulation, at 2 µM",0.3%
same,insulin secretion stimulation,[3],-1.1% (inactive)
same,viability decrease,[4],-0.05% (inactive)
same,tube area decrease,[5],-39.3% (inactive)
same,GLP1 secretion stimulation,[6],-0.3% (inactive)
same,inhibition of viability,[7],-9.8% (inactive)
same,viability decrease (inhibition),[8],8.6% (inactive)
same,viability decrease (inhibition),[9],0.45% (inactive)
same,red/green cell ratio (normalised),[10],0.91 (inactive)
same,normalised cell number,[10]; [19],1.01
same,normalised cell number,[10]; [20],0.92
same,fold change,[11]; stronger effect = lower value,0.869 (inactive) and 0.823 (inactive)
same,fold change,[11]; [21],4.43 and 1.17
same,cell count,[11]; [22],10700 and 9120
same,cell count,[11]; [23],12300 and 11100
same,z-score,[12]; [24],0.496 (inactive)
same,z-score,[12]; [25],0.0978
same,remaining NAD,[13],10 nM (inactive)
same,z-score,[14],0.455 (inactive)
C[N+]1(C)[C@@H]2CC[C@H]1CC(OC(=O)C(CO)c1ccccc1)C2 (some centres undefined),nuclear beta-catenin stimulation,[2]; at 10 µM,0.5% (inactive)
same,nuclear beta-catenin stimulation,"[2]; stimulation, at 2 µM",-0.7%
same,insulin secretion stimulation,[3],3.3% (inactive)
same,viability decrease,[4],-5.8% (inactive)
same,tube area decrease,[5],-7.8% (inactive)
same,GLP1 secretion stimulation,[6],2.8% (inactive)
same,inhibition of viability,[7],12.1% (inactive)
same,viability decrease (inhibition),[8],-13.2% (inactive)
same,viability decrease (inhibition),[9],13.1% (inactive)
same,remaining activity,[15],93.2% (inactive)
same,remaining NAD,[13],10 nM (inactive)
C[C@]12CC[C@H](O)CC1=CC[C@@H]1[C@@H]2CC[C@]2(C)C(=O)CC[C@@H]12,period change,[16],-0.175 h (inactive)
same,parasite load remaining,[1],67.8% (inactive) and 14.9% (inactive)
same,viability,[1],72.6% and 126%
same,nuclear beta-catenin stimulation,[2]; at 10 µM,3.7% (inactive)
same,nuclear beta-catenin stimulation,"[2]; stimulation, at 2 µM",1.2%
same,insulin secretion stimulation,[3],-3% (inactive)
same,viability decrease,[4],3.8% (inactive)
same,tube area decrease,[5],8% (inactive)
same,GLP1 secretion stimulation,[6],1.9% (inactive)
same,inhibition of viability,[7],-21.8% (inactive)
same,viability decrease (inhibition),[8],113% (active)
same,viability decrease (inhibition),[9],8.95% (inactive)
same,fold change,[11]; stronger effect = lower value,0.917 (inactive)
same,fold change,[11]; [21],1.38
same,cell count,[11]; [22],8820
same,cell count,[11]; [23],9620
same,z-score,[12]; [24],0.542 (inactive)
same,z-score,[12]; [25],-0.656
same,remaining NAD,[13],10 nM (inactive)
same,z-score,[14],-0.16 (inactive)
COP(=O)(OC)OC=C(Cl)Cl,parasite load remaining,[1],43.6% (inactive)
same,viability,[1],96%
same,nuclear beta-catenin stimulation,[2]; at 10 µM,-0.5% (inactive)
same,nuclear beta-catenin stimulation,"[2]; stimulation, at 2 µM",-1.3%
same,insulin secretion stimulation,[3],-1.6% (inactive)
same,viability decrease,[4],37% (inactive)
same,tube area decrease,[5],-16.8% (inactive)
same,GLP1 secretion stimulation,[6],-1.2% (inactive)
same,inhibition of viability,[7],-1.53% (inactive)
same,viability decrease (inhibition),[8],26.8% (inactive)
same,viability decrease (inhibition),[9],-3.8% (inactive)
same,red/green cell ratio (normalised),"[10]; counts scaled to control wells, 1 = unselective",1.1 (inactive)
same,normalised cell number,[10]; [19],1.09
same,normalised cell number,[10]; [20],1.2
same,fold change,[11]; [26],0.895 (inactive)
same,fold change,[11]; [21],1.25
same,cell count,[11]; [22],10900
same,cell count,[11]; [23],12200
same,remaining NAD,[13],10 nM (inactive)
COc1ccc(C(=O)c2c(C)n(CCN3CCOCC3)c3ccccc23)cc1,parasite load remaining,[1],50.5% (inactive)
same,viability,[1],159%
same,nuclear beta-catenin stimulation,[2]; at 10 µM,1.2% (inactive)
same,nuclear beta-catenin stimulation,"[2]; stimulation, at 2 µM",0.9%
same,insulin secretion stimulation,[3],-0.5% (inactive)
same,viability decrease,[4],75% (active)
same,tube area decrease,[5],8.1% (inactive)
same,GLP1 secretion stimulation,[6],1.7% (inactive)
same,inhibition of viability,[7],54% (active)
same,viability decrease (inhibition),[8],65% (active)
same,viability decrease (inhibition),[9],39.5% (inactive)
same,fold change,[11]; stronger effect = lower value,0.898 (inactive)
same,fold change,[11]; [21],1.25
same,cell count,[11]; [22],9440
same,cell count,[11]; [23],10500
same,z-score,[12]; [24],0.332 (inactive)
same,z-score,[12]; [25],0.082
same,z-score,[14],0.375 (inactive)
CC(=O)[C@H]1CC[C@H]2[C@@H]3CC[C@H]4C[C@H](O)CC[C@]4(C)[C@H]3C(=O)C[C@]12C,period change,[16],-0.1 h (inactive)
same,survival,[17],20.1 (inactive)
same,parasite load remaining,[1],70.8% (inactive)
same,viability,[1],72.4%
same,inhibition,[18],-1% (inactive)
same,nuclear beta-catenin stimulation,[2]; at 10 µM,0.5% (inactive)
same,nuclear beta-catenin stimulation,"[2]; stimulation, at 2 µM",-0.7%
same,insulin secretion stimulation,[3],3.1% (inactive)
same,viability decrease,[4],28% (inactive)
same,tube area decrease,[5],-23.1% (inactive)
same,GLP1 secretion stimulation,[6],-1.7% (inactive)
same,inhibition of viability,[7],41.1% (inactive)
same,viability decrease (inhibition),[8],67.8% (active)
same,viability decrease (inhibition),[9],19.9% (inactive)
same,remaining activity,[15],112% (inactive)
same,fold change,[11]; stronger effect = lower value,1.12 (inactive) and 0.844 (inactive)
same,fold change,[11]; [21],0.8 and 0.773
same,cell count,[11]; [22],11000 and 8700
same,cell count,[11]; [23],9770 and 10300
same,z-score,[12]; [24],0.566 (inactive)
same,z-score,[12]; [25],0.0524
same,z-score,[14],-0.315 (inactive)
CC(O)CN1CCN(CC(=O)[O-])CCN(CC(=O)[O-])CCN(CC(=O)[O-])CC1.[Gd+3] (centres undefined),nuclear beta-catenin stimulation,[2]; at 10 µM,-1.8% (inactive)
same,nuclear beta-catenin stimulation,"[2]; stimulation, at 2 µM",-0.7%
same,insulin secretion stimulation,[3],3.6% (inactive)
same,viability decrease,[4],7.8% (inactive)
same,tube area decrease,[5],9.4% (inactive)
same,GLP1 secretion stimulation,[6],-4.3% (inactive)
same,inhibition of viability,[7],0.7% (inactive)
same,viability decrease (inhibition),[8],-1.9% (inactive)
same,viability decrease (inhibition),[9],-6.4% (inactive)
same,red/green cell ratio (normalised),[10],0.9 (inactive)
same,normalised cell number,[10]; [19],1.27
same,normalised cell number,[10]; [20],1.14
same,fold change,[11]; stronger effect = lower value,0.973 (inactive)
same,fold change,[11]; [21],0.913
same,cell count,[11]; [22],8990
same,cell count,[11]; [23],9240
same,remaining NAD,[13],10 nM (inactive)
O=C(O)c1ccc2[nH]cc(CCCCN3CC=C(c4ccccc4)CC3)c2c1,nuclear beta-catenin stimulation,[2]; at 10 µM,-0.5% (inactive)
same,nuclear beta-catenin stimulation,"[2]; stimulation, at 2 µM",-1.8%
same,insulin secretion stimulation,[3],2.5% (inactive)
same,viability decrease,[4],5.1% (inactive)
same,tube area decrease,[5],-17.1% (active)
same,GLP1 secretion stimulation,[6],-2% (inactive)
same,inhibition of viability,[7],18.8% (inactive)
same,viability decrease (inhibition),[8],-17.9% (inactive)
same,viability decrease (inhibition),[9],-14.3% (inactive)
same,fold change,[11]; [26],0.916 (inactive)
same,fold change,[11]; [21],1.13
same,cell count,[11]; [22],8600
same,cell count,[11]; [23],9380
same,z-score,[14],-0.035 (inactive)
C#C[C@]1(O)C=C[C@H]2[C@@H]3CCC4=CC(=O)CC[C@@H]4[C@H]3CC[C@@]21CC,nuclear beta-catenin stimulation,[2]; at 10 µM,0.9% (inactive)
same,nuclear beta-catenin stimulation,"[2]; stimulation, at 2 µM",-1%
same,insulin secretion stimulation,[3],-0.7% (inactive)
same,viability decrease,[4],7.4% (inactive)
same,tube area decrease,[5],-2.3% (inactive)
same,GLP1 secretion stimulation,[6],3.4% (inactive)
same,inhibition of viability,[7],32.2% (inactive)
same,viability decrease (inhibition),[8],-18.5% (inactive)
same,viability decrease (inhibition),[9],-11.8% (inactive)
CCCN1CCC[C@@H]2Cc3nc(N)ncc3C[C@H]21,period change,[16],-0.24 h (inactive)
same,inhibition,[18],-1% (inactive)
same,nuclear beta-catenin stimulation,[2]; at 10 µM,4.8% (inactive)
same,nuclear beta-catenin stimulation,"[2]; stimulation, at 2 µM",-0.2%
same,insulin secretion stimulation,[3],-0.2% (inactive)
same,viability decrease,[4],-24.3% (inactive)
same,tube area decrease,[5],-0.4% (inactive)
same,GLP1 secretion stimulation,[6],-2.2% (inactive)
same,inhibition of viability,[7],-3.2% (inactive)
same,viability decrease (inhibition),[8],-4.6% (inactive)
same,viability decrease (inhibition),[9],-14.6% (inactive)
same,remaining activity,[15],118% (inactive)
same,fold change,[11]; stronger effect = lower value,0.958 (inactive)
same,fold change,[11]; [21],2.12
same,cell count,[11]; [22],9790
same,cell count,[11]; [23],10200
same,z-score,[14],0.925 (inactive)
